N-glyco inh – increase of ERlucT glycosylation luciferase signal, primary screen, N-linked glycosylation inhibitor project, D54 ERlucT cells, luminescence, set 2; D54 ERlucT glycosylation luciferase reporter, 24 h; percent of 100 nM tunicamycin response; reporter increase, % at 12.5 µM; hit rate 0.23% among 360,000; AID 588692, 2011;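 active = mean luciferase reporter signal, scaled so untreated is 0 and the glycosylation-blocking control 100, at or above a set limit in every replicate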;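 also: luciferase carries N-glycosylation sites so blocking glycosylation raises the light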
Vif imaging – HIV Vif self-association inhibitors, primary screen, imaging, HEK293T, single point | hit rate 0.35% among 340,000 | AID 602346, 2012 | inhibition, % at 7.49 µM | HEK293T cells, Vif self-association by quenched fluorescence, 24 h; in the data active = inhibition above about 50%, passing the limit was not always enough
aDG glyco act – activators of alpha-DG glycosylation, primary screen, uHTS, Pro5-aDG cells, AlphaScreen; alpha-DG glycosylation AlphaScreen (IIH6); 0% Pro5, 100% B10-LARGE cell signal; activation, % at 10 µM; hit rate 0.22% among 360,000; AID 624168, 2012;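 active = activation of at least 8% versus controls, or a plate z-score of at least 8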;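 also: Pro5 are CHO cells carrying HIG-tagged alpha-DG that lacks glycosylation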
H9c2 protect – cardioprotection against H2O2-induced cell death, primary screen, uHTS, H9c2 cells, ATPLite luminescence; H9c2 cardiomyocytes, H2O2 injury protection, 2 h; protection from H2O2 cell death, % at 20 µM; hit rate 0.63% among 360,000; AID 588492, 2011;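 active = compounds giving at least 50% protection of heart cells from peroxide-induced death in the single-dose screen, raw or plate-pattern-corrected value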
ARNT TACC3 PPI – disruptors of ARNT/TACC3 protein interaction, primary screen, biochemical, AlphaScreen, single concentration. Transforming acidic coiled-coil-containing protein 3 (Homo sapiens), Q9Y6A5. inhibition, % at 9.99 µM. hit rate 0.66% among 390,000. AlphaScreen His-ARNT PAS-B/GST-TACC3 binding, luminescence; TACC3 fragment carries E629A point mutation. AID 623870, 2012;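 active = mean inhibition of replicates at least 50% and at least half of replicates each reaching 50%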
Hits are given with their value; . = inactive; ? = inconclusive; / = no result given. Only some compounds are listed: those with a hit (about 1.7% of all), similar ones and a draw of the others.

SMILES	N-glyco inh	Vif imaging	aDG glyco act	H9c2 protect	ARNT TACC3 PPI
Cc1c(C#N)c(N)nc2c3c(sc12)NC(=O)CC3c1ccccc1 (stereo not given)	.	.	.	50.3	.
Fc1cccc(Nc2nc3ccccc3n3nnnc23)c1	.	.	.	.	.
O=C(Nc1nnc(-c2ccco2)o1)c1cccc(N2C(=O)CCC2=O)c1	.	.	.	.	49
O=C(c1ccccc1)N1CC[C@@H]2[C@H](CO)Nc3ccc(-c4ccc(F)cc4)cc3[C@@H]21	/	/	/	/	.
COc1ccc(/C=C/C(=O)NC(=S)NCCc2ccc(OC)c(OC)c2)cc1	.	70	.	.	.
CC(=NNC(=S)N1CC2CCC(CC2)C1)c1cnccn1	.	.	.	.	51.3
C[C@@H]1CCCCO[C@H](CN(C)C(=O)Nc2ccc3c(c2)OCO3)[C@H](C)CN([C@@H](C)CO)C(=O)c2cc(NS(=O)(=O)c3cccs3)ccc2O1	/	/	/	/	.
C/C=C/c1ccc(OCCNCc2ccccc2)c(OC)c1	.	70.0	.	.	.
O=C(Nc1cccc(/C=C/c2ccccn2)c1)c1ccc(-n2cncn2)cc1	.	.	.	68.8	.
O=C(NCc1ccccc1)c1ccc(S(=O)(=O)N2CCCCCC2)cc1	.	76.7	.	.	/
CCCN(C)C[C@H]1Oc2cc(C#Cc3ccc(F)cc3)ccc2S(=O)(=O)N([C@@H](C)CO)C[C@H]1C	/	/	/	/	.
Cc1ccc(S(=O)(=O)NNC(=O)C(=O)NNc2ccccn2)cc1	.	.	.	.	63
CC(C)(C)NC(=O)CN(Cc1ccc(F)cc1)C(=O)Cn1nnc(-c2ccc(F)cc2)n1	.	58	.	.	.
COc1ccc(N2CCN(C(CNC(=O)C(=O)NCCCn3ccnc3)c3ccco3)CC2)cc1 (stereo not given)	.	.	.	.	.
COc1ccc(C=NNc2nc3c([nH]2)c(=O)n(C)c(=O)n3C)cc1	.	.	.	73	.
CC(C)NC(=O)N(C)C[C@@H]1Oc2ncc(-c3cccc(F)c3)cc2C(=O)N([C@H](C)CO)C[C@@H]1C	/	/	/	/	.
COc1ccc(/C=N/NC(=O)c2cc3c(OC)ccc(OC)c3[nH]2)cc1O	.	.	.	65.9	.
CCn1nc(C(=O)OCC(=O)c2c[nH]c3ccccc23)c2ccccc2c1=O	.	.	.	58	.
Fc1ccc(-c2nn(-c3ccccc3)cc2CNCc2ccccc2)cc1	.	.	.	.	.
Cn1c(=O)c2[nH]c(NN=Cc3ccccc3)nc2n(C)c1=O	.	.	.	.	.
CCOC(=O)COc1cc(OCC(=O)OCC)c2c3c(c(=O)oc2c1)CCCC3	.	.	.	64	.
O=C1c2cccc3c(N4CCCCC4)ccc(c23)C(=O)N1c1cccc(O)c1	.	185	.	.	.
O=C(CN(C(=O)Cn1nnc(-c2ccc(F)cc2)n1)C1CCCC1)NC1CCCC1	.	67	.	.	.
CCCN(CCC)CCCNC(=O)CC(C(=O)N1CCc2ccccc21)n1ccnc1 (stereo not given)	.	/	.	.	.
Nc1ccc(C(=O)c2ccccc2C(=O)O)cc1Cl	.	55	.	.	.
SMILES	N-glyco inh	Vif imaging	aDG glyco act	H9c2 protect	ARNT TACC3 PPI
O=C1Nc2ccccc2S/C1=C/Nc1cccc(Cl)c1	.	123.0	.	.	.
COCC(=O)N(C)C[C@@H]1Oc2cc(C3=CCCCC3)ccc2S(=O)(=O)N([C@H](C)CO)C[C@@H]1C	/	/	/	/	.
CCC1(CC)NC(=O)N(CC(=O)OCC(=O)Nc2ccccc2OC(F)F)C1=O	.	.	.	.	.
CN(Cc1ccccc1)N=Nc1nc[nH]c1C(N)=O	.	/	.	.	/
N#C[C@@H]1N[C@H](CO)[C@H]1c1ccccc1	/	/	/	/	.
Cc1noc(C)c1S(=O)(=O)Nc1ccc2c(c1)CC(=O)N([C@@H](C)CO)C[C@H](C)[C@@H](CN(C)S(=O)(=O)c1c(C)noc1C)O2	/	/	/	/	.
Cc1ccc(S(=O)(=O)NNC(=O)C(O)(c2ccccc2)c2ccccc2)cc1	.	.	.	.	.
O=C(NC(=S)NNC(=O)c1ccc(Cl)cc1Cl)c1cccnc1	.	.	.	.	.
CCC(C)C(=O)OC1CCC=C2C=CC(C)C(CCC3CC(O)CC(=O)O3)C21 (stereo not given)	41.2	.	.	.	.
FC(F)(F)c1nnc2ccc(N3CCCC3)nn12	.	.	.	52	/
COc1ccc(OC)c(/C=N/NC(=O)c2cc3c(OC)cccc3[nH]2)c1	.	.	.	.	/
COC(=O)c1ccc(Cn2c(C)c(C(=O)NCc3cccs3)sc2=O)o1	.	/	.	51.9	/
OC(CNCc1ccccn1)c1ccccc1 (stereo not given)	.	.	.	.	48
COc1ccc(-c2cc(=O)[nH][nH]2)cc1OC	.	.	.	.	50
O=C(C[C@@H]1CC[C@H](NC(=O)c2ccccc2)[C@H](CO)O1)NCc1ccncn1	/	/	/	/	.
C[C@H]1CN([C@@H](C)CO)C(=O)c2cc(NC(=O)Cc3cn(C)c4ccccc34)ccc2O[C@H]1CN(C)C(=O)Nc1ccc(C(F)(F)F)cc1	/	/	/	/	.
Cn1c(=O)[nH]c(=O)c2c1nc(SCC(N)=O)n2Cc1cccc(Br)c1	26.6	?	.	.	.
C[C@H]1CN([C@@H](C)CO)C(=O)c2cc(C#Cc3ccccn3)cnc2O[C@@H]1CN(C)C(=O)c1ccccn1	/	/	/	/	.
Cc1noc(C)c1NC(=O)Nc1cccc2c1O[C@H](CN(C)C)[C@@H](C)CN([C@H](C)CO)C2=O	/	/	/	/	.
CN(C)C(=O)c1cccc(-c2ccc3c(c2)[C@H]2[C@H](CCN2C(=O)C2CC2)[C@H](CO)N3)c1	/	/	/	/	.
CC(C)CC#Cc1cnc2c(c1)C(=O)N([C@@H](C)CO)C[C@H](C)[C@@H](CN(C)C(=O)C1CCOCC1)O2	/	/	/	/	.
N#C[C@H]1[C@H](c2ccc(C#Cc3ccccc3F)cc2)[C@@H](CO)N1C(=O)C1CCCCC1	/	/	/	/	47
COc1cc(C(=O)NC2CCN(C)CC2)ccc1Nc1ncc2c(n1)N(CCc1ccccc1)CCC(=O)N2C	62	.	.	.	.
COc1cc(OC)cc(C(=O)N(CN2CCCC2=O)c2ccccc2OC)c1	.	54	.	.	.

Source: PubChem (several laboratories)
